Assay outcomes as filed in PubChem.
SRC1 inh – inhibits human SRC1 coactivator; AID 588354; inhibition, % at 3.6 µM; 360,000 compounds, 0.12% hits; HEK293 GAL4-SRC1 luciferase reporter, luminescence; Q15788;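 active = inhibition above the campaign mean plus 3 SD, with each screening campaign given its own cutoff, cut at about 60% in these data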
Gli-Sufu antag – antagonists of Gli-Sufu signaling; Sufu-KO-LIGHT fibroblasts, Gli luciferase reporter luminescence; inhibition, % at 5 µM; 340,000 compounds, 0.74% hits;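 active = inhibition above about 55%, limit read from the data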
SRC2 inh – human SRC2 (NCOA2) inhibition | Q15596 | HEK293 GAL4-SRC2 luciferase reporter, luminescence | inhibition, % at 9 µM | 370,000 compounds, 0.17% hits;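 active = inhibition above the mean inhibition of all tested compounds plus 3 SD, set per campaign, cut at about 52% in these data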
COUP-TFII inh – inhibitors of human COUP-TFII (NR2F2) | 370,000 compounds, 0.7% hits | HEK293T NGFI-A luciferase reporter, luminescence | AID 686940 | inhibition, % at 8.6 µM | P24468;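 active = inhibition above a per-plate cutoff, mean inhibition of test wells between control levels plus 3 SD, cut at about 38% in these data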;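 also: cells cotransfected with COUP-TFII expression vector driving the NGFI-A reporter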
LRH-1 inv ag – inverse agonists of human LRH-1 (NR5A2); inhibition, % at 3.6 µM; HEK293T StAR-luciferase reporter, LRH-1 transfected, 24 h; 360,000 compounds, 0.13% hits; O00482;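 active = inhibition above the mean inhibition of all tested compounds plus 3 SD, cut at about 73% in these data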
Target sequence (O00482 whole entry, looked up): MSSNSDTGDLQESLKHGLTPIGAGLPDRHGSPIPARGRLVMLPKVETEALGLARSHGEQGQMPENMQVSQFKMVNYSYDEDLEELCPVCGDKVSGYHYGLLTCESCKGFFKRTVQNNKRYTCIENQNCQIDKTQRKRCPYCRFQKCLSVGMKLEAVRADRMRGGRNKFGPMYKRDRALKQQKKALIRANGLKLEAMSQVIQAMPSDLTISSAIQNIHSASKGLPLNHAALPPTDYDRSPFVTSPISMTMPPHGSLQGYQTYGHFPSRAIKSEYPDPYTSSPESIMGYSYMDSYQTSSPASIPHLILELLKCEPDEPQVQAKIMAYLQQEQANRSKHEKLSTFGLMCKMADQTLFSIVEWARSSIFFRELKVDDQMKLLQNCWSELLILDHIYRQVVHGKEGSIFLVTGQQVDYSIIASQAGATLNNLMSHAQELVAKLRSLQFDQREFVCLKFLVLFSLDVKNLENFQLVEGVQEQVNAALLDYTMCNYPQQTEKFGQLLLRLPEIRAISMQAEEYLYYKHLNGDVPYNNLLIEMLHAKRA
SRC3 inh – inhibitors of human steroid receptor coactivator 3 (SRC3); HEK293 GAL4-SRC3 luciferase reporter, luminescence; 360,000 compounds, 0.17% hits; inhibition, % at 3.6 µM; Q9Y6Q9;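 active = inhibition above a per-campaign cutoff, the mean of all compounds plus 3 SD, cut at about 60% in these data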;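 also: higher means less SRC3-driven luciferase light from the GAL4 reporter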
VP16 Luc counter – VP16 inhibition counter-screen for COUP-TFII. 2,500 compounds, 25% hits. inhibition, % at 8.5 µM. HEK293 Gal4-VP16 luciferase reporter, luminescence. shares compounds with COUP-TFII inh; in the data active = inhibition above about 13%
COUP-TFII conf – COUP-TFII (NR2F2) inhibition, confirmation assay; shares compounds with COUP-TFII inh; HEK293 NGFI-A luciferase reporter, luminescence; inhibition, % at 8.5 µM; 2,500 compounds, 45% hits;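 active = mean inhibition over three repeats above a set limit taken from the earlier primary screen, cut at about 38% in these data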
Large screens that a line does not name were inactive (follow-up assays come after a bar, where shown). Hits are enriched below; roughly 1.3% of the tested compounds scored in any of these assays.

C[C@]12CC[C@H](O)C[C@H]1CC[C@@H]1[C@@H]2CC[C@]2(C)[C@@H](C3=CC(=O)OC3)CC[C@]12O	SRC1 inh 82.6, COUP-TFII inh 77.0, LRH-1 inv ag 102.1, SRC3 inh 84.9 | VP16 Luc counter 46.6 | COUP-TFII conf 73.5
COc1ccc(-c2cc(-c3ccccc3)[n+](C)c(-c3ccccc3)c2)cc1	COUP-TFII inh 45.5, LRH-1 inv ag 73.8, SRC3 inh 69.9 | VP16 Luc counter 15.6 | COUP-TFII conf 52.7
COC1C(O)C(C)OC(OC2CCC3(C)C(CCC4C3C(O)CC3(C)C(C5=CC(=O)OC5)CCC43O)C2)C1O (stereo not given)	SRC1 inh 87.4, SRC2 inh 57.7, COUP-TFII inh 76.6, LRH-1 inv ag 100.8, SRC3 inh 90.1 | VP16 Luc counter 53.9 | COUP-TFII conf 78.9
O=C(NCCN1CCC2(CC1)C(=O)NCN2c1ccccc1)C(c1ccccc1)c1ccccc1	none (no result: SRC1 inh, Gli-Sufu antag, LRH-1 inv ag, SRC3 inh)
CN1c2ccc(Br)cc2[C@H]2NCC[C@H]2[C@H]1CO	none (no result: SRC1 inh, Gli-Sufu antag, LRH-1 inv ag, SRC3 inh)
C[n+]1c(-c2ccccc2)cc(CCCCc2cc(-c3ccccc3)[n+](C)c(-c3ccccc3)c2)cc1-c1ccccc1	none
O=C1CN=C(c2ccccc2)c2oc3ccc(Br)cc3c2N1	none
COC(=O)C1=C(c2ccc(-c3ccccc3)c(F)c2)C[C@@H]2CC[C@H]1N2C(=O)N1CCCCC1	COUP-TFII inh 63.9 | VP16 Luc counter 20.2 | COUP-TFII conf 53.6
CC(=O)OC1CC2OC3C=C(C)CCC3(C)C1(C)C21CO1 (stereo not given)	SRC1 inh 95.5, SRC2 inh 69.1, COUP-TFII inh 84.8, LRH-1 inv ag 102.7, SRC3 inh 94.7 (no result: Gli-Sufu antag) | VP16 Luc counter 16.6 | COUP-TFII conf 71.8
O=C(CNC(=O)OCc1ccccc1)NC(Cc1ccccc1)P(=O)(Oc1ccccc1)Oc1ccccc1 (stereo not given)	none (no result: SRC1 inh, Gli-Sufu antag, LRH-1 inv ag, SRC3 inh)
CC12CCC(O)CC1CCC1C2CCC2(C)C(C3=CC(=O)OC3)CCC12O (stereo not given)	SRC1 inh 82.1, COUP-TFII inh 71.6, LRH-1 inv ag 98.7, SRC3 inh 83.9 | VP16 Luc counter 45.3 | COUP-TFII conf 71.6
CCCOC(=O)c1ccc(-[n+]2c(-c3ccccc3)cc(-c3ccccc3)cc2-c2ccccc2)cc1	COUP-TFII inh 54.9 | VP16 Luc counter 22.5 | COUP-TFII conf 48.1
C[C@]12CC[C@H](O)C[C@H]1CC[C@@H]1[C@@H]2C[C@@H](O)[C@]2(C)[C@@H](C3=CC(=O)OC3)CC[C@]12O	COUP-TFII inh 80.7, LRH-1 inv ag 102.8, SRC3 inh 75.1 | VP16 Luc counter 29.3 | COUP-TFII conf 58.5
OC1CN2CCCC(O)C2C1O (stereo not given)	none (no result: SRC1 inh, Gli-Sufu antag, LRH-1 inv ag, SRC3 inh)
O=C(CN1C(=O)[C@@H](Cc2c[nH]c3ccccc23)N=C(c2ccccc2)c2ccccc21)NC1CCCCC1	none (no result: SRC1 inh, Gli-Sufu antag, LRH-1 inv ag, SRC3 inh)
CC(C)(O)/C=C/C(=O)C(C)(O)C1C(O)CC2(C)C3CC=C4C(C=C(O)C(=O)C4(C)C)C3(C)C(=O)CC12C (stereo not given)	Gli-Sufu antag 88.8, SRC2 inh 75.3, COUP-TFII inh 43.7, SRC3 inh 67.0 | VP16 Luc counter 60.9 | COUP-TFII conf 64.5
CC(=O)O[C@H]1C[C@@H]2OC3C=C(C)CCC3(C)[C@@]1(C)[C@@]21CO1 (stereo not given in full)	SRC1 inh 94.2, Gli-Sufu antag 66.0, SRC2 inh 69.0, COUP-TFII inh 76.7, LRH-1 inv ag 97.4, SRC3 inh 92.3 | VP16 Luc counter 16.0 | COUP-TFII conf 72.1
C=Cc1cc(OC)c2c(c1)c(=O)oc1c2cc(OC)c2c(O)ccc(C3OC(C)C(O)C(C)(O)C3O)c21 (stereo not given)	SRC2 inh 66.4, COUP-TFII inh 59.3 | VP16 Luc counter 24.2 | COUP-TFII conf inactive
COC(=O)C1(N(C)c2ccccc2)CCN(Cc2ccccc2)CC1	none (no result: SRC1 inh, Gli-Sufu antag, LRH-1 inv ag, SRC3 inh)
